The nature of assay [1]: resazurin metabolic signal in HepG2 cells – cell-based, resazurin fluorescence, 24 h, PK04 Diversity Set, profiling panel (AID 1172). Further: test concentration not given here. The conditions noted are these: HepG2 viability, higher = more signal.
Assay [2] in a line: budding yeast growth changes without added modifier – OD600, strain BY4716, 24 h, basal condition, primary screen (AID 1173). Particulars: S. cerevisiae BY4716 growth, OD600, 24 h; higher = more signal, called active from +8 up or from −8 down.
Assay [3] in a line: viability profiling in MM1S myeloma cells – cell-based, resazurin fluorescence, basal, 24 h, PK04 Diversity Set, profiling panel (AID 1174). Further: test concentration not given here. The conditions noted are these: higher = more signal, called active from +8 up or from −8 down. On the technique in general: Alamar Blue is a resazurin reagent that responds to reducing activity.
Assay [4] deals with Dihydroorotate dehydrogenase (quinone), mitochondrial (Plasmodium falciparum (isolate 3D7)) (UniProt Q08210). The assay can be described thus: inhibition of P. falciparum DHODH – biochemical, C-terminal His tag, absorbance 600 nm, primary screen (AID 1175).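 Further: recombinant parasite enzyme with a five histidine tag at its C terminus; test concentration not given here.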 Particulars: PfDHODH enzyme, DCIP absorbance 600 nm; higher = more signal, called active from +8 up or from −8 down.
Sequence of Dihydroorotate dehydrogenase (quinone), mitochondrial (Plasmodium falciparum (isolate 3D7)) (Q08210 whole entry, looked up): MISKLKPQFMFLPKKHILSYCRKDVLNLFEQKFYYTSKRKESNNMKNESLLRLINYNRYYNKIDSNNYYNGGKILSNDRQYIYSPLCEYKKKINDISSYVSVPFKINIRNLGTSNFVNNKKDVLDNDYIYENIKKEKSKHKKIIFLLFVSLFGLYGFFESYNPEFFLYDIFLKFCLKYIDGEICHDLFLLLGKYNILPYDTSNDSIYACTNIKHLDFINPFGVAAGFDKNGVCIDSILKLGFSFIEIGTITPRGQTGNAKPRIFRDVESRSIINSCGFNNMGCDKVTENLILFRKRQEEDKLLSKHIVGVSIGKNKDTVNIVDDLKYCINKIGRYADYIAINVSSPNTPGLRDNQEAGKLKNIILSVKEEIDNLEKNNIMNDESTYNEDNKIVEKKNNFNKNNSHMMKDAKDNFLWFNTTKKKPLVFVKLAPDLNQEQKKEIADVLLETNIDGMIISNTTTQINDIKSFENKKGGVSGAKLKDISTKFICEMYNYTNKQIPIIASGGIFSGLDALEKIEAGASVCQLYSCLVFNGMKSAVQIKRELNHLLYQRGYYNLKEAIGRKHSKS
Assay [5] is described as follows: inhibition of PAO1 biofilm formation – strain PAO1, LB-PBS medium, absorbance 600 nm, primary screen (AID 1176). Further: test concentration not given here. Particulars: P. aeruginosa PAO1 growth/biofilm, A600, 12 h; higher = more signal.
Assay [6] in a line: growth modulation of vineyard yeast isolate – strain RM11-1a, OD600, basal, 24 h, primary screen (AID 1177).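 Further: cultures grown under basal conditions with no added stressor; test concentration not given here.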 Particulars: S. cerevisiae RM11-1a growth, OD600, 24 h; higher = more signal, called active from +8 up or from −8 down.
Assay [7] is described as follows: growth of efflux-deficient E. coli DRC39 – strain DRC39, OD650, 24 h, E. coli filamentation inducers, primary screen (AID 1178).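 Further: growth measured as culture turbidity by optical density at 650 nm; test concentration not given here.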 The conditions noted are these: E. coli DRC39 acrAB, higher = more signal, called active from +8 up or from −8 down.
Assay [8] in a line: growth of efflux-deficient E. coli DRC39 – strain DRC39, OD650, 48 h, E. coli filamentation inducers, primary screen (AID 1179).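 Further: screen aims at cell division blockers that make cells filament.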 Particulars: E. coli DRC39 delta-acrAB growth, higher = more signal, called active from +8 up or from −8 down.
Assay [9] in a line: viability profiling in RPMI8226 myeloma cells – cell-based, resazurin fluorescence, basal, 24 h, PK04 Diversity Set, profiling panel (AID 1180).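 Further: RPMI8826 multiple myeloma cell line at 5000 cells per well; test concentration not given here.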 The conditions noted are these: higher = more signal.
The target of assay [10] is E3 ubiquitin-protein ligase XIAP (Homo sapiens) (UniProt P98170). Briefly: small molecules binding XIAP protein – biophysical, small-molecule microarray, fluorescence 635 nm, primary screen (AID 1181).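 Further: score merges 667 nm emission and signal to noise over triplicate slides.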 Particulars: higher = more signal.
Sequence of E3 ubiquitin-protein ligase XIAP (Homo sapiens) (P98170 whole entry, looked up): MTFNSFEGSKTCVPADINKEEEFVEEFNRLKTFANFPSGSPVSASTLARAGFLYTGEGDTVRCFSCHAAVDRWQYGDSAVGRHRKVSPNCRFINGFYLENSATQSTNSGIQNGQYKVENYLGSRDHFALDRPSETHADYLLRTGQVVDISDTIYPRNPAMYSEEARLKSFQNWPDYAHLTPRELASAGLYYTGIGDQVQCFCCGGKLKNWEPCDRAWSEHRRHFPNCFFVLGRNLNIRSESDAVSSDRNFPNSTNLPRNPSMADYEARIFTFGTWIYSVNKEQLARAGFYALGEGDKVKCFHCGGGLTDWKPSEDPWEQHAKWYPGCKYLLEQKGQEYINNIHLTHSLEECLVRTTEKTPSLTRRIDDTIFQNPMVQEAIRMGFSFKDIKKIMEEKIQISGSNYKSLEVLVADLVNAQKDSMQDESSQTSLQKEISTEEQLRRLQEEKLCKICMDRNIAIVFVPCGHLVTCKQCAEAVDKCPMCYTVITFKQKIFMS

Activity calls are given as the source filed them. Unless noted, how the calls were made is not given here.

Regarding `CO[C@H]1COC(=O)CC=C[C@@H](C)[C@H](OC)COC(=O)CCC[C@@H]1C`, the z-score was 0.855 in assay [1]; -0.966 (inactive) in assay [2]; 0.818 (inactive) in assay [3]; -0.172 (inactive) in assay [5]; -1.45 (inactive) in [6]; 0.153 (inactive) in assay [7]. Further, the values for the z-score in [8] and in [9] were 0.039 (inactive) and 0.518, respectively. The composite z-score is -0.526 (inactive) in assay [4] and 0.523 in [10].

Regarding `C#CCCCON=C1C[C@@H](O)[C@@H](O)[C@@H]2[C@@H]3C(=O)N(c4cccc(Oc5ccccc5)c4)C(=O)[C@@H]3CC[C@H]12`, the z-score is 0.331 in assay [1]; -0.351 (inactive) in [2]; 1.08 (inactive) in assay [3]; 0.553 (inactive) in assay [5]; -0.0064 (inactive) in assay [6]; 0.899 (inactive) in assay [7]. Also, the z-score is 0.401 (inactive) in assay [8] and 1.94 in [9]. Besides, the figures for the composite z-score in [4] and in [10] were -1.48 (inactive) and -0.0832, respectively.

As to `COC(=O)CC=C[C@@H](C)[C@@H](C=NOC[C@H]1O[C@H](c2ccccc2)C=C[C@@H]1Oc1ccc(OC)cc1)NS(=O)(=O)c1ccc(C)cc1`, the z-score in assay [1] was -0.659; in assay [2], 0.642 (inactive); in [3] it was -0.0907 (inactive); in assay [5], -0.0781 (inactive); in assay [6], 0.0674 (inactive); in [7], -1.01 (inactive). Further, the figures for the z-score in assay [8] and in assay [9] were -0.913 (inactive) and -0.189, respectively. Further, the figures for the composite z-score in assay [4] and in assay [10] were 0.0727 (inactive) and -0.167, respectively.

For `C#CCCCON=C1[C@H]2CCn3c(=O)n(-c4ccccc4)c(=O)n3[C@H]2[C@H](O)[C@@H]2O[C@H]12`, the z-score in [1] is -0.775; in assay [2], -1.34 (inactive); in assay [3] it was -2.23 (inactive); in assay [5], 0.352 (inactive); in assay [6] it was -1.93 (inactive); in assay [7], -0.536 (inactive). The z-score in [8] is -0.231 (inactive); in assay [9] it was -1.7. Also, the figures for the composite z-score in [4] and in assay [10] were -1.16 (inactive) and -0.147, respectively.

On to `O=c1n(-c2ccccc2)c(=O)n2n1CC[C@@H]1C(=NOCc3ccccc3)[C@H]3O[C@H]3[C@@H](O)[C@@H]12`, for which the z-score in assay [1] is -1.28; in assay [2], -0.274 (inactive); in assay [3], -0.503 (inactive); in assay [5], -0.0485 (inactive); in assay [6], -0.249 (inactive); in assay [7] it was -0.792 (inactive). Further, the figures for the z-score in [8] and in [9] were -0.604 (inactive) and -1.12, respectively. Moreover, the composite z-score in [4] was -3.02 (inactive); in assay [10] it was -0.0026.

Regarding `O=C1[C@H]2[C@H]3[C@H](O)[C@H](O)CC(=NOCc4ccccc4)[C@@H]3CC[C@H]2C(=O)N1Cc1ccc2c(c1)OCO2`, the z-score was 1.03 in assay [1]; -0.419 (inactive) in [2]; 0.0481 (inactive) in assay [3]; 0.07 (inactive) in assay [5]; -0.0921 (inactive) in [6]; 0.419 (inactive) in assay [7]. Moreover, the z-score in [8] is 0.128 (inactive); in assay [9] it was 1.01. Also, the results for the composite z-score in [4] and in assay [10] were -0.0799 (inactive) and -0.0377, respectively.

Take `C=CC[C@@H]1C=C[C@H](ON=C2[C@H]3CCn4c(=O)n(-c5ccccc5)c(=O)n4[C@H]3[C@H](O)[C@@H]3O[C@H]23)[C@@H](CO)O1`: the z-score was -0.684 in [1]; 0.695 (inactive) in assay [2]; -0.646 (inactive) in [3]; 0.675 (inactive) in [5]; 0.779 (inactive) in [6]; 0.207 (inactive) in assay [7]. The z-score in [8] was -0.104 (inactive); in assay [9] it was -0.331. Further, the composite z-score in [4] was 0.329 (inactive); in assay [10], -0.0663.

With `C[C@@H](c1ccccc1)N1C(=O)[C@H]2[C@H]3[C@H](O)[C@H](O)CC(=O)[C@H]3CC[C@H]2C1=O`, the z-score in assay [1] is -0.137; in assay [2], -0.491 (inactive); in assay [3], 0.162 (inactive); in assay [5], 0.128 (inactive); in assay [6], -0.218 (inactive); in [7] it was 0.366 (inactive). For the same compound, the figures for the z-score in assay [8] and in assay [9] were 0.53 (inactive) and 0.033, respectively. The composite z-score was -0.736 (inactive) in assay [4] and 0.0641 in assay [10].

With `CCOC(=O)[C@H](Cc1ccccc1)NC(=O)CCC1CC(OC(=O)NCc2ccc3c(c2)OCO3)CC2(CCCC(COC(=O)NCCC(C)C)O2)O1` (stereo not given in full), the z-score was -0.341 in [1]; -0.426 (inactive) in assay [2]; 0.812 (inactive) in assay [3]; -1.17 (inactive) in [5]; 0.895 (inactive) in assay [6]; 0.308 (inactive) in [7]. Moreover, the z-score was 0.249 (inactive) in assay [8] and 0.75 in [9]. The composite z-score in [4] is 0.55 (inactive); in [10], -0.0559.

Take `C#CCCCON=C1[C@H]2CCn3c(=O)n(C)c(=O)n3[C@H]2[C@H](O)[C@@H]2O[C@H]12`: the z-score in assay [1] is -1.33; in [2], -0.492 (inactive); in assay [3], -1.59 (inactive); in [5] it was -0.568 (inactive); in [6], 0.956 (inactive); in [7] it was 0.0518 (inactive). Also, the z-score in assay [8] is 0.385 (inactive); in assay [9], -1.93. In addition, the composite z-score in assay [4] was -0.511 (inactive); in assay [10], -0.391.

As to `CO[C@@H]1COC(=O)[C@@H](C)NC(=O)CC=C[C@@H](C)[C@H](NS(=O)(=O)c2ccc(C)cc2)COC(=O)[C@H](C)NC(=O)CC=C[C@H]1C`, the z-score in assay [1] is 0.63; in assay [2] it was -0.673 (inactive); in [3] it was 0.416 (inactive); in assay [5], -0.212 (inactive); in assay [6], -0.489 (inactive); in [7] it was 1.39 (inactive). Also, the z-score is 0.428 (inactive) in assay [8] and 1.08 in assay [9]. Moreover, the values for the composite z-score in [4] and in assay [10] were 0.0059 (inactive) and -0.202, respectively.

With `COC(=O)[C@H](C)NC(=O)CCC1CC(OC(=O)NCc2cccc3ccccc23)CC2(CCCC(COC(=O)NCC(c3ccccc3)c3ccccc3)O2)O1` (stereo not given in full), the z-score in assay [1] is 1.64; in assay [2], -0.425 (inactive); in assay [3], 0.945 (inactive); in assay [5] it was -1.24 (inactive); in [6], 0.15 (inactive); in [7], 0.0127 (inactive). For the same compound, the z-score in assay [8] was 0.393 (inactive); in assay [9], 1.04. For the same compound, the results for the composite z-score in [4] and in assay [10] were 0.0975 (inactive) and -0.108, respectively.
